Out of some 52,000 compounds screened, about 4,300 (8.3%) were called active. Shown is part of a subset that was picked to be rich in actives. Unmarked numbers belong to inactive results. Cut-off read from the data, not from the text of the source: active = survival mostly below about 52% (no sharp cut-off); inactive = mostly above about 56%.
tested on: DeltatarO mutant; assay: growth inhibition of S. aureus wild type versus tarO mutant, primary screen, teichoic acid synthesis inhibitors, RN4220, OD600 (AID 463173); conditions: OD600, 18 h, stronger effect = lower value, screened at 18.75 µg/mL (by protocol)

Row | SMILES | survival
1 | CCOC(=O)c1ccc(NC(=O)c2csnn2)cc1 | 104%
2 | Cc1cccc(NC(=O)C(=O)NCCc2csc(-c3ccc(F)cc3)n2)c1C | 83%
3 | CC(=O)c1ccc(NC(=O)COc2ccccc2-c2nc(-c3ccccc3)no2)cc1 | 48%
4 | Cc1ccc(C)c(Cn2c(=O)cc(C)c3c(C)nn(C)c32)c1 | 91%
5 | O=C(CSc1nnc(COc2ccc(Cl)cc2)o1)Nc1ccccc1 | 51%
6 | CCC1CCCCN1C(=O)CSc1nc(-c2ccc(OC)c(OC)c2)cc(C(F)(F)F)n1 (stereo not given) | -3% (active)
7 | CCCCCCC1CCC(C(=O)NC(C(=O)O)C(C)C)CC1 (stereo not given) | 49%
8 | COc1ccc(Cn2ccc3nc(C)c(C(=O)Nc4ccc(OC)cc4)cc3c2=O)cc1 | 89%
9 | COc1ccccc1NC(=O)c1ccc2[nH]c(C)cc(=O)c2c1 | 77%
10 | CCOc1ccccc1Nc1sc(C(=O)c2ccccc2)c(N)c1S(=O)(=O)c1ccc(C)cc1 | 92%
11 | CCOc1ccc(C(=O)NCCn2cc(SCC(=O)Nc3ccccc3)c3ccccc32)cc1 | 71%
12 | CCc1ccc(NC(=O)CN2C(=O)c3ccccc3Sc3ccc(C(=O)N4CCCC4)cc32)cc1 | 86%
13 | O=C1CN(C(=O)c2c(F)cccc2Cl)C(c2ccc(F)cc2)c2cc(Br)ccc2N1 (stereo not given) | 42% (active)
14 | Cc1ccc(-c2cc(C(=O)Oc3ccccc3)c3cc(C)ccc3n2)cc1 | 76%
15 | COc1ccc(/C=C/C(=O)Nc2nc(-c3cccs3)ns2)cc1OC | 48%
16 | Cc1cccc(NC(=O)C2CCCN(S(=O)(=O)c3ccc4c(c3)oc(=O)n4C)C2)c1C (stereo not given) | 83%
17 | O=S(=O)(NCCSc1nnnn1-c1ccccc1)c1ccc(F)cc1 | 76%
18 | Cc1ccc2oc(-c3cccc(NC(=O)c4sc5c([N+](=O)[O-])cccc5c4Cl)c3)nc2c1 | 67%
19 | CCc1nc2ccc(C(=O)N3CCN(c4cccc(OC)c4)CC3)cc2nc1CC | 83%
20 | CCOc1ccc(NC(=O)c2ccc(-c3ccccc3)s2)cc1 | 86%
21 | CCCCCNC(=O)c1cc2c(=O)n3ccccc3nc2n1C | 54%
22 | Cc1cccc(N2CCN(CCCNC(=O)c3sc4ncccc4c3-n3cccc3)CC2C)c1 (stereo not given) | 105%
23 | COc1ccccc1NC(=O)c1ccc(-c2nc(COc3ccc(C)cc3)c(C)o2)cc1 | 83%
24 | COc1ccc(-c2noc(CNC(=O)c3ccc(OC)cc3OC)n2)cc1 | 62% (active)
25 | O=C1c2[nH]nc(-c3ccccc3)c2C(c2ccccc2)N1c1cccc(C(F)(F)F)c1 (stereo not given) | 20% (active)
26 | COc1cc(OC)cc(-n2c(=O)c3ccccc3n(CC(=O)NCCc3ccc(OC)c(OC)c3)c2=O)c1 | 83%
27 | COc1cccc(C2C(C(N)=O)=C(C)Nc3ncnn32)c1 (stereo not given) | 71%
28 | O=C(Nc1nc2ccc(F)cc2s1)c1nc(S(=O)(=O)Cc2ccccc2)ncc1Cl | 17% (active)

Row | SMILES | survival
29 | CC(=O)Nc1ccc(C2=CSC3=NCCN23)cc1 | 82%
30 | O=C1CN(C(=O)COc2ccc(Cl)cc2Cl)C(c2ccc(F)cc2)c2cc(F)ccc2N1 (stereo not given) | 47% (active)
31 | Clc1ccccc1-c1nc(Nc2ccccc2)nc2ccc(Br)cc12 | 47% (active)
32 | O=c1c2oc3ccccc3c2n(Cc2ccc(F)cc2)c(=O)n1Cc1ccco1 | 71%
33 | Fc1ccc(CN2CCc3nc(N4CCN(c5ccccc5F)CC4)ncc3C2)c(F)c1 | 77%
34 | COc1ccccc1N1CCN(S(=O)(=O)c2c(C)sc3ncn(CC(=O)N(C)c4ccc(C(C)C)cc4)c(=O)c23)CC1 | 67%
35 | O=C(NCCS(=O)(=O)N1CCN(c2cccc(Cl)c2)CC1)C(c1ccccc1)c1ccccc1 | 72%
36 | CC(Oc1ccccc1F)C(=O)N1CCC(c2nc3ccccc3o2)CC1 (stereo not given) | -1% (active)
37 | S=C(NCc1ccc2c(c1)OCO2)Nc1ccccc1 | 97%
38 | CCc1ccc(-n2c(=O)c3cccnc3n2CC(=O)N(CC)c2cccc(C)c2)cc1 | 94%
39 | CC(=O)N1CCc2cc(Br)cc(S(=O)(=O)N3CCC(C(=O)Nc4cccc(C)c4C)CC3)c21 | 75% (active)
40 | Cc1cccc(C)c1NC(=O)CCSCCc1ccccn1 | 86%
41 | Cc1ccc(S(=O)(=O)N(CC(O)Cn2c3ccccc3c3ccccc32)c2cccc(C(=O)N(C)C)c2)cc1 (stereo not given) | 54%
42 | CCOc1no[n+]([O-])c1-c1ccccc1 | 90%
43 | Cc1nn(C(=O)c2ccc(Cl)cc2)c(C)c1S(=O)(=O)N1CCCCCC1 | 80%
44 | CNC(=O)c1c(NC(=O)c2cc(=O)c3ccccc3o2)sc2c1CCC2 | 94%
45 | CCOC(=O)Cn1nc(-c2ccccc2)c2cnc3ccc(OCC)cc3c21 | 109%
46 | COc1ccc(CNC(=O)C2CCN(c3nnc(-n4cccc4CNc4ccc(C)cc4)s3)CC2)c(OC)c1 | 70%
47 | CCOc1ccccc1NC(c1nnc(-c2ccccc2)o1)c1ccc(F)cc1Cl (stereo not given) | 1% (active)
48 | CCN(CC)CC(C)CNC(=O)c1cc(-c2ccc(Br)s2)nc2ccccc12 (stereo not given) | 31% (active)
49 | COc1ccc(-c2cc(C(F)(F)F)nc(-n3nc(C(F)(F)F)cc3C)n2)cc1 | 16% (active)
50 | O=C(c1ccc2c(c1)N(Cc1cccc(Cl)c1)C(=O)c1ccccc1S2(=O)=O)N1CCCC1 | 115%
51 | CCOc1ccccc1CNC(=O)c1ccc2nc(Cc3ccc(OC)cc3)oc2c1 | 73%
52 | CCOC(=O)/C(C#N)=C/c1ccc(-c2ccc(Br)cc2)o1 | 81%
53 | CC(=O)Nc1cc2c(cc1C(=O)c1ccccc1)OCCO2 | 108%
54 | CCN(CC)S(=O)(=O)c1ccc2oc(C(=O)NCc3ccccc3OC)c(C)c2c1 | 71%
55 | Cc1ccc(CNC(=O)c2oc3ccc(S(=O)(=O)N4CCC(C)CC4)cc3c2C)cc1 | 57%

From PubChem BioAssay AID463173 (ICCB-Longwood Screening Facility, Harvard Medical School, 2010)
